Assay [1] in a line: antimalarial activity against Dd2 strain (AID 2302;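 active = growth inhibition above 50% at the single 2 µM test dose, taken to imply half-maximal potency below 2 µM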;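 also: 0% = DMSO untreated growth and 100% = chloroquine plus artemisinin killed control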). Conditions: P. falciparum Dd2 in RBCs, LDH growth readout, 72 h; at 2 µM; active compounds read high.
Assay [2] in a line: HepG2 cytotoxicity, primary screen, cytotoxicity control for P. falciparum antimalarial project, cell-based, ATP luminescence (AID 2303;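 active = inhibition above 50%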;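 also: 0% = DMSO wells and 100% = digitonin-killed cells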). As to conditions: HepG2 viability, 24-48 h, at 10 µM, active compounds read high.
Assay [3] concerns the target L-lactate dehydrogenase (Plasmodium falciparum (isolate CDC / Honduras)) (UniProt Q27743). As to the kind of experiment: PfLDH activity inhibition – cell lysate, 3D7 strain, counter-screen for P. falciparum growth inhibition project (AID 2304).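 Also: 0% = vehicle and 100% = reference inhibitor.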 As to conditions: P. falciparum 3D7 crude extract, LDH APAD/NBT absorbance; at 2 µM; active compounds read high. For orientation: The purpose of a counterscreen is to sort out artefacts and off-target activity.

Assay [4] in a line: inhibition of 3D7 malaria parasite growth – strain 3D7 (AID 2306).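 Also: 0% = DMSO wells and 100% = chloroquine plus artemisinin control wells.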 Conditions: P. falciparum 3D7 erythrocytic growth, LDH absorbance, 72 h; at 2 µM; active compounds read high.
Assay [5] deals with Calcium-dependent protein kinase 1 (Plasmodium falciparum (isolate 3D7)) (UniProt P62344). The assay can be described thus: PfCDPK1 kinase inhibitors, biochemical, TCAMS library (AID 1159585; cut-off not given, nearly all actives have IC50 up to about 0.98 µM;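 also: inhibitors leave more ATP so luminescence rises with inhibition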). Conditions: recombinant PfCDPK1, Kinase-Glo ATP depletion luminescence. Background: In Kinase-Glo more light means more ATP remaining.
Assay [6] addresses Plasmodium falciparum protein kinase 6 (PK6, PF3D7_1337100) (UniProt Q8IDW1). The assay can be described thus: PfPK6 kinase inhibitors, biochemical, TCAMS library (AID 1159586). As to conditions: recombinant PfPK6, Kinase-Glo ATP depletion luminescence.
Assay [7] addresses Protein kinase 7 (PK7), Plasmodium falciparum 3D7 (PF3D7_0213400) (UniProt Q7YTF7). As to the kind of experiment: inhibition of Plasmodium PK7 catalytic activity – biochemical, TCAMS antimalarial set, Kinase-Glo luminescence (AID 1159587). Conditions: recombinant PfPK7, Kinase-Glo ATP depletion luminescence.
Assay [8] has as its target Calcium-dependent protein kinase 4 (Plasmodium falciparum (isolate 3D7)) (UniProt Q8IBS5). As to the kind of experiment: PfCDPK4 kinase inhibitors, biochemical, TCAMS library (AID 1159588; cut-off not given, nearly all actives have IC50 up to about 0.91 µM). Conditions: recombinant PfCDPK4, Kinase-Glo ATP depletion luminescence.

A number with no mark means an inactive call. For some of these results: Measured potencies and affinities stand elsewhere. Activity calls are given as the source filed them. Unless noted, no rule for the calls is given here.

Broadly, the inhibition is the relative decrease from the control value, in per cent.

Sequence of Plasmodium falciparum protein kinase 6 (PK6, PF3D7_1337100) (Q8IDW1 1-305): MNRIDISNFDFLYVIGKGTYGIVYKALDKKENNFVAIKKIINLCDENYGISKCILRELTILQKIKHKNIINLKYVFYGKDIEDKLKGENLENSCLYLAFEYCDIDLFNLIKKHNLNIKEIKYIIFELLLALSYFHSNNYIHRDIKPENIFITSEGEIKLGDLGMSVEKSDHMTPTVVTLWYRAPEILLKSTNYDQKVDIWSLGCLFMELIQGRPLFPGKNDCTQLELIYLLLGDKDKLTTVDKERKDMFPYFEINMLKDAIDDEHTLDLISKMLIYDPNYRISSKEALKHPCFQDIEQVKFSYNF
Sequence of Calcium-dependent protein kinase 4 (Plasmodium falciparum (isolate 3D7)) (Q8IBS5 whole entry, looked up): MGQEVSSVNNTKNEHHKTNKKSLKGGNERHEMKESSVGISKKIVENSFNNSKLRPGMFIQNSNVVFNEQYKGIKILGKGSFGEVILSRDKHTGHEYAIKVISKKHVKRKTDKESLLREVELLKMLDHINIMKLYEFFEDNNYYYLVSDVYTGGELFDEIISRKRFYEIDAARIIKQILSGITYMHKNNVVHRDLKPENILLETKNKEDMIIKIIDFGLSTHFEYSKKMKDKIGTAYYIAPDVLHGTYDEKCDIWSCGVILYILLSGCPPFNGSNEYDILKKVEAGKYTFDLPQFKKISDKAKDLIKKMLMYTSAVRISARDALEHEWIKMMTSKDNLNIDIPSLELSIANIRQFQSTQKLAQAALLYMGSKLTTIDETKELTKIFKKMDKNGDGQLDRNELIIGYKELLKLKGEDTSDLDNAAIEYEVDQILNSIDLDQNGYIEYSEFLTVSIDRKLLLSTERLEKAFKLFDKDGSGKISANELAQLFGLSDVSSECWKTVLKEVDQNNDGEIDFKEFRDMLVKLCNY
Sequence of Calcium-dependent protein kinase 1 (Plasmodium falciparum (isolate 3D7)) (P62344 whole entry, looked up): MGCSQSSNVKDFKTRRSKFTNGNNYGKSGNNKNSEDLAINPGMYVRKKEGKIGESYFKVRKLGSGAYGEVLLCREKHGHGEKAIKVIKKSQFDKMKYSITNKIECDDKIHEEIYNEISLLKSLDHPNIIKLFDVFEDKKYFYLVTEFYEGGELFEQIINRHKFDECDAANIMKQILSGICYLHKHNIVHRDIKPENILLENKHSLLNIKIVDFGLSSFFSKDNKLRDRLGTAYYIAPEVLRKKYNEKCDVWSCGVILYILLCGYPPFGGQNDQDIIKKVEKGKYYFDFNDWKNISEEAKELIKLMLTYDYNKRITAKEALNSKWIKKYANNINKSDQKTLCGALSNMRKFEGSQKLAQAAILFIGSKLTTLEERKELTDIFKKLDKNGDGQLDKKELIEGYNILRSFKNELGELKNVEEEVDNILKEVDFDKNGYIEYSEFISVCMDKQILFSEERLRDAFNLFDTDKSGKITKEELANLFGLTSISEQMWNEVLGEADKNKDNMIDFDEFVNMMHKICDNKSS
Sequence of Protein kinase 7 (PK7), Plasmodium falciparum 3D7 (PF3D7_0213400) (Q7YTF7 1-343): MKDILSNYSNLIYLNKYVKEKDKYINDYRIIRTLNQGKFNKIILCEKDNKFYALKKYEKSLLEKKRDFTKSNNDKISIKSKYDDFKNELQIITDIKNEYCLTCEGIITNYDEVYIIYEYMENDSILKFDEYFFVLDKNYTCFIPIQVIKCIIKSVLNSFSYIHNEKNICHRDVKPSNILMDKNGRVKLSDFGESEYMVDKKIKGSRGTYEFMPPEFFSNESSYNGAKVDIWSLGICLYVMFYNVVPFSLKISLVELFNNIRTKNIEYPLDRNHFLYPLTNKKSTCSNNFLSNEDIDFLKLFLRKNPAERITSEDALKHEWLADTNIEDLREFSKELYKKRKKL
Sequence of L-lactate dehydrogenase (Plasmodium falciparum (isolate CDC / Honduras)) (Q27743 whole entry, looked up): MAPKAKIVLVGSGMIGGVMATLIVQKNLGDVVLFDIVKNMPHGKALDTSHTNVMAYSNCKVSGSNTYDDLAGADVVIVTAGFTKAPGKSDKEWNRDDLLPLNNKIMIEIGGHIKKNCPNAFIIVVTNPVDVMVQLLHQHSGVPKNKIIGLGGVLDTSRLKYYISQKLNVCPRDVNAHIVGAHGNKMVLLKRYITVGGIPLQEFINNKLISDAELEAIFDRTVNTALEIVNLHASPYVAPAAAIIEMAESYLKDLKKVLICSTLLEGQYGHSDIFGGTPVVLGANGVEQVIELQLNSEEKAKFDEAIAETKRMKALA

For `O=C(Nc1ccc(OC2CCN(Cc3ccccc3)CC2)c(Cl)c1)c1ccsc1`, the growth inhibition is 92% (active) in assay [1] and 87% (active) in assay [4]. Besides, the inhibition was 3% in assay [2] and 4% in assay [3]. Moreover, the outcome in assay [5], in assay [6], in assay [7] and in assay [8] was inactive.
As for `Cc1cc(N2CCOCC2)nc(Nc2ccc(NC(=O)Nc3ccc(F)cc3)cc2)n1`, the results for the growth inhibition in assay [1] and in assay [4] were 34% and 101% (active), respectively. Also, the inhibition in assay [2] was 35%; in assay [3], -2%. In addition, the result in assay [5], in assay [6], in assay [7] and in assay [8] was inactive.
With `Cc1cccc2[nH]c(-c3cccc(-c4ccc(NC(=O)CCc5cnc[nH]5)cc4)c3)nc12`, the growth inhibition in assay [1] is 92% (active); in assay [4], 102% (active). For the same compound, the inhibition in assay [2] is 3%; in assay [3], 6%. In addition, the outcome in assay [5], in assay [6], in assay [7] and in assay [8] was inactive.
In the case of `O=C(/C=C/c1ccc(F)cc1)NC1CCC(CCN2CCc3ccccc3CC2)CC1` (stereo not given), the growth inhibition in assay [1] was 36%; in assay [4], 91% (active). For the same compound, the inhibition in assay [2] is 27%; in assay [3], 4%. Moreover, the result in assay [5], in assay [6], in assay [7] and in assay [8] was inactive.
`COc1ccc(C=NNc2cc(C)nc3ccccc23)c(OC)c1`: the growth inhibition in assay [1] was 94% (active); in assay [4], 101% (active). Also, the inhibition is 24% in assay [2] and -2% in assay [3]. For the same compound, the outcome in assay [5], in assay [6], in assay [7] and in assay [8] was inactive.
With `COc1ccc2ccc(F)c(CC(=O)N3CCOC(CNCc4cccc(-c5ccsc5)n4)C3)c2n1` (stereo not given), the values for the growth inhibition in assay [1] and in assay [4] were 1% and 92% (active), respectively. Moreover, the inhibition in assay [2] was 1%; in assay [3], 3%. Besides, the result in assay [5], in assay [6], in assay [7] and in assay [8] was inactive.
As to `COc1ccc2ccccc2c1CCCCN1CCN(CC(c2ccc(F)cc2)N2CCC2)CC1` (stereo not given), the figures for the growth inhibition in assay [1] and in assay [4] were 51% (active) and 98% (active), respectively. Moreover, the values for the inhibition in assay [2] and in assay [3] were 51% (active) and 9%, respectively. Besides, the result in assay [5], in assay [6], in assay [7] and in assay [8] was inactive.
On to `Cc1cc(NN=Cc2ccc(F)cc2)c2cc(C(F)(F)F)ccc2n1`, for which the growth inhibition in assay [1] was 99% (active); in assay [4], 101% (active). Besides, the inhibition in assay [2] was 2%; in assay [3], -2%. The outcome in assay [5], in assay [6], in assay [7] and in assay [8] was inactive.
In the case of `CCc1c[nH]c2c(N(c3ccccc3)S(C)(=O)=O)cc(C(=O)N[C@@H](Cc3ccccc3)[C@H](O)CNCc3cccc(C(F)(F)F)c3)cc12`, the growth inhibition is 98% (active) in assay [1] and 93% (active) in assay [4]. Also, the inhibition is 20% in assay [2] and 1% in assay [3]. Besides, the result in assay [5], in assay [6], in assay [7] and in assay [8] was inactive.
Turning to `c1ccc2[nH]c(-c3ccc(-c4ccc(CNC5CC5)cc4)s3)nc2c1`, the growth inhibition is 19% in assay [1] and 91% (active) in assay [4]. For the same compound, the figures for the inhibition in assay [2] and in assay [3] were 25% and -7%, respectively. For the same compound, the outcome in assay [5], in assay [6], in assay [7] and in assay [8] was inactive.
For the compound `CC1(C)N=C(N)N=C(N)N1CCc1ccccc1`, the growth inhibition in assay [1] is -1%; in assay [4] it was 93% (active). The inhibition in assay [2] is 50% (active); in assay [3], -4%. Further, the result in assay [5], in assay [6], in assay [7] and in assay [8] was inactive.
As to `O=C(Nc1ccc(OC2CCN(Cc3ccc(F)cc3)CC2)c(Cl)c1)c1ccco1`, the growth inhibition in assay [1] and in assay [4] was 95% (active) in each case. Further, the inhibition in assay [2] was 2%; in assay [3], -4%. For the same compound, the outcome in assay [5], in assay [6], in assay [7] and in assay [8] was inactive.
On to `CCN(CC)CCN(Cc1ccc(-c2ccc(C(F)(F)F)cc2)cc1)C(=O)Cn1c(SCc2ccc(F)c(F)c2F)nc(=O)c2c1CCC2`, for which the growth inhibition is 96% (active) in assay [1] and 91% (active) in assay [4]. Also, the inhibition in assay [2] is 100% (active); in assay [3], -4%. Moreover, the result in assay [5], in assay [6], in assay [7] and in assay [8] was inactive.
`Cc1cc(OCCCN2CCCCC2C)ccc1NC(=O)COc1ccc(Cl)cc1C(=O)c1cc(Cl)cc(C#N)c1` (stereo not given): the values for the growth inhibition in assay [1] and in assay [4] were 14% and 91% (active), respectively. The inhibition in assay [2] is 23%; in assay [3], -2%. Further, the result in assay [5], in assay [6], in assay [7] and in assay [8] was inactive.
`c1ccc(CNc2nc(NCCN3CCCCC3)nc3ccccc23)cc1`: the results for the growth inhibition in assay [1] and in assay [4] were 8% and 87% (active), respectively. In addition, the inhibition in assay [2] was 19%; in assay [3], -11%. Besides, the result in assay [5], in assay [6], in assay [7] and in assay [8] was inactive.
With `Cc1ccccc1N1CCN(c2ccc(C(=O)Nc3ccccc3)cn2)CC1`, the figures for the growth inhibition in assay [1] and in assay [4] were 69% (active) and 95% (active), respectively. Further, the inhibition was 44% in assay [2] and -5% in assay [3]. The outcome in assay [5], in assay [6], in assay [7] and in assay [8] was inactive.
Consider `CN1C(=CC(=O)NC(=O)c2ccccc2)C(C)(C)c2ccccc21`, for which the growth inhibition in assay [1] is 89% (active); in assay [4], 93% (active). In addition, the inhibition in assay [2] was -5%; in assay [3], 4%. For the same compound, the outcome in assay [5], in assay [6], in assay [7] and in assay [8] was inactive.
For `Cc1nc(-c2cccc(Nc3nccc(NCC(O)c4ccccc4)n3)c2)cs1` (stereo not given), the figures for the growth inhibition in assay [1] and in assay [4] were 82% (active) and 99% (active), respectively. The results for the inhibition in assay [2] and in assay [3] were 43% and 3%, respectively. The outcome in assay [5], in assay [6], in assay [7] and in assay [8] was inactive.
Take `CN1CCC(C(=O)N(Cc2ccc(-c3ccc(CNCCc4ccccc4)cn3)cc2)Cc2cccc(F)c2)CC1`: the results for the growth inhibition in assay [1] and in assay [4] were 80% (active) and 90% (active), respectively. Further, the inhibition in assay [2] is 30%; in assay [3], -4%. Moreover, the result in assay [5], in assay [6], in assay [7] and in assay [8] was inactive.
With `CCN(Cc1ccc(-c2ccc(C(F)(F)F)cc2)cc1)C(=O)Cn1c(SCc2cccc(F)c2F)cc(=O)c2cc(CN3CCCCC3)ccc21`, the growth inhibition was 50% (active) in assay [1] and 101% (active) in assay [4]. The inhibition in assay [2] is 95% (active); in assay [3] it was 2%. The result in assay [5], in assay [6], in assay [7] and in assay [8] was inactive.
